Test results as given in the supplement of paper PMC6555819.

These sequences were tested on VDR:RXRa (NR concentration 270 nM, RXRa partner concentration 90 nM) (assay: PBM binding z-score (relative to random genomic background probes); higher = stronger binding; sequences stand for … in GC…GCGATTGACAGCGTAGAATGAAGG).
Protocol: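 Protein-binding microarray (Agilent 4x180K custom design, double-stranded 60-nt probes: 5' GC cap, 34-nt variable region, 24-nt constant primer region; full probe sequence given). Purified or IVT nuclear receptor:RXRα heterodimers (3:1 NR:RXRα, mostly 270:90 nM) or homodimers were incubated for 1 h in PBS with 2% milk and no ligand, then detected with Alexa488 antibodies. Fluorescence from o1-orientation probes (~5 replicates averaged) was converted to z-scores against 500 random hg19 background probes. Variable regions are seed direct-repeat (DR0–DR5) sites, all their single-nucleotide variants and half-site ablations.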

Q: CGTCCAGGGTCAGCAGGTCAGTGAAAGCGACGTG was tested. Which PBM binding z-score did it give?
A: 4.15

Q: With ATATGTAGGTGACATCCGGGTCATTCAGGCTATG as the sequence, how does the PBM binding z-score read?
A: 4

Q: For CAAACTAGGTCAAGAGGTCAAAGACCGCTTCCCG, which PBM binding z-score is on record?
A: 5.93

Q: How did the PBM binding z-score turn out when TGAATCAGGTTAAAGATCAGGGAACGTGGCGTCG was run?
A: 0.238

Q: With TAGCCTCGGTCATGCGGGCCAGTATAGTGTCGGC as the sequence, how does the PBM binding z-score read?
A: -0.284

Q: AGTCAAAGTTCATCTAGGTTACGTAAGATATGCT was tested. Which PBM binding z-score did it give?
A: 5.8

Q: How did the PBM binding z-score turn out when AGTCAAAGTACACTAGGTAACGTAAGATTCAGCT was run?
A: -0.00797

Q: AGAATCAGGTTAAGATCAGGGAAACAGAATACAT was tested. Which PBM binding z-score did it give?
A: 0.3

Q: For GTACCAAGGTGAATAGGTCATTGATGAGTAGGCG, which PBM binding z-score is on record?
A: 2.24

Q: How did the PBM binding z-score turn out when TTACCAAGGTGAGCTGAAGTCGTTGATCCAACTC was run?
A: -0.383

Q: With CAGCTTAGGTCAGGGCCAGTATAGGAGGAACGTT as the sequence, how does the PBM binding z-score read?
A: 0.513

Q: How did the PBM binding z-score turn out when TCGAGTAGGTTAGGCGGGGCATTCAGCCAACATA was run?
A: 1.43

Q: ATCTCTAGGTAAGACTCTGTTCAGTGAAGAACGC was tested. Which PBM binding z-score did it give?
A: 0.234

Q: With ACAGACAGGTGATGAAGGTAACTTAGGCTATCAT as the sequence, how does the PBM binding z-score read?
A: 0.0593

Q: For CGTCCAAGGTCATAGGAGGTCAGTGCAGACAGAT, which PBM binding z-score is on record?
A: 6.74

Q: How did the PBM binding z-score turn out when AGAATGAGGTTATTAAGATCAGGGAGTTGCGGTC was run?
A: 2.3

Q: How did the PBM binding z-score turn out when TCTTGGAGATCAAAGGTTAAGAAAGCCGAAGCCT was run?
A: 1.57

Q: Which PBM binding z-score does the source give for CCTACTGGGCCATCAGGTCGTTGATATCAACGTT here?
A: 0.18

Q: GCGACTGGGGCATCAGCAGGGTACCATAACTTAA was tested. Which PBM binding z-score did it give?
A: -0.459

Q: For CGTCCCAGGTCAAAGGTCAGTGAAGAGATGACGG, which PBM binding z-score is on record?
A: 6.07

Q: With GCAGACAGGTGAAACGCAGGTAGCTCAGGGTGGC as the sequence, how does the PBM binding z-score read?
A: -0.649

Q: TGAATGAGGTTATTAGATCAGGGAACGTTGCAAA was tested. Which PBM binding z-score did it give?
A: 0.99

Q: Which PBM binding z-score does the source give for GGAACGAGGGCATTCGAGTTGATAGCCTGGCGAT here?
A: 3.37

Q: For GGAACGAGGGTATTCGAGTTGATAGCATGGCGAT, which PBM binding z-score is on record?
A: 1.18

Q: Which PBM binding z-score does the source give for ATCGAAAGGTCGTGAGATGAGTATACAGAAAGGC here?
A: 3.09

Q: CAAACTAGGTCAAGGGCAAAGTCGGTTTGTGCCA was tested. Which PBM binding z-score did it give?
A: 2.54

Q: For CGTCCAAGGTCAGAGAGGTCGGTGAATGCCGAGT, which PBM binding z-score is on record?
A: 6.24

Q: For TCCTGTAGATCAAGCAGGTTAAGAAAGCCTGAGT, which PBM binding z-score is on record?
A: 0.503

Q: With GGAACGAGGGCAGAGTTGATAGCATCTGTCGACG as the sequence, how does the PBM binding z-score read?
A: 0.0819

Q: Which PBM binding z-score does the source give for TTACCAAGGTGAGCTGAGGTCGTAGATCCAACTC here?
A: 3.45

Q: With AGTATGAGGTTATTAAGATCAGGGAATTGCGGTC as the sequence, how does the PBM binding z-score read?
A: 2.58

Q: CAAACTAGGTCAAGGTCAAAATCGGTTTGTGCCA was tested. Which PBM binding z-score did it give?
A: 4.7

Q: How did the PBM binding z-score turn out when CCTATTAATTGACCATAAGGGCAACCGAAGCTCG was run?
A: 0.371

Q: How did the PBM binding z-score turn out when TAGCCTAGGTCATGCGGGCGAGTATAGTGTCGGC was run?
A: 1.72

Q: How did the PBM binding z-score turn out when CCGAGTAGGTTATGGGGTATTCAGGCAACGGTGA was run?
A: 0.559

Q: For CGAACGAGTGCATGAGTTGATAGCAAATGCCGAT, which PBM binding z-score is on record?
A: 1.58

Q: How did the PBM binding z-score turn out when CATACAGGGTCAGCTAGGTCAGAGTAGGGACGGC was run?
A: 5.76

Q: For GGAACGAGGGCATTCGAGTTGATAGGATGGCGAT, which PBM binding z-score is on record?
A: 3.74

Q: For CCTTACGGGCCAAGGTTATAGCACGGGTGGTACG, which PBM binding z-score is on record?
A: -0.139

Q: For AGCGAAAGGTCGACGAGGTGAGTATACACCGTTT, which PBM binding z-score is on record?
A: 5.23
